WRN inhibitor: WRN helicase (human) inhibition | WRN helicase unwinding, fluorescent forked duplex, kinetic | Q14191 | 360,000 compounds, 0.46% hits | Potency, µM (highest dose often 114 µM), for inactives: at the highest dose activity change, negative = inhibition, usual class: inhibitors; also: % is scaled to controls: 0 for no effect and ±100 for the full control effect; nearly all actives have a fitted effect of over 55% in size
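Enzyme (20 nM final) and test compound sit together 15 min at room temperature before substrate addition. Substrate is a single-forked duplex oligonucleotide (100 nM) labelled with fluorophore and quencher, with 2 mM ATP; helicase unwinding raises red fluorescence, read kinetically.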
FEN1 inhibitor: inhibitors of human flap endonuclease 1. P39748. Recombinant FEN1 flap cleavage, fluorescence, 15 min. Potency, µM (series often up to 114 µM), inactives show top-dose activity change, negative = inhibition, most hits filed as inhibitors. 390,000 compounds, 0.35% hits. AID 588795; also: % is scaled to controls: 0 for no effect and ±100 for the full control effect; nearly all actives have a fitted effect of over 65% in size
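Reaction started by adding substrate (50 nM final) to 10 nM enzyme after 15 min room-temperature compound preincubation. Reads at 0 and 15 min, with data normalized and fitted to a four-parameter Hill equation.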
Pol kappa inh: DNA polymerase kappa (human) inhibition | Q9UBT6 | purified Pol kappa, fluorescent DNA synthesis assay, 10 min | Potency, µM (doses to about 107 µM), without a hit: at the top dose activity, negative = inhibition, hits mostly inhibitors | 400,000 compounds, 0.53% hits | AID 588579; also: % is scaled to controls: 0 for no effect and ±100 for the full control effect
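Readout: fluorescence, taken kinetically at 0 and 10 min. Conditions: 10 nM Pol kappa, 15 min RT compound preincubation, 50 nM substrate final. Controls: enzyme-free buffer wells.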
Pol iota inh: DNA polymerase iota (human) inhibition. Q9UNA4. Pol iota fluorescent replication assay, 10 min. Potency, µM (series often up to 115 µM), for inactives: top-dose activity, negative = inhibition, actives largely listed as inhibitors. 390,000 compounds, 1% hits. AID 588590
Target sequence (Q9UNA4 whole entry, looked up): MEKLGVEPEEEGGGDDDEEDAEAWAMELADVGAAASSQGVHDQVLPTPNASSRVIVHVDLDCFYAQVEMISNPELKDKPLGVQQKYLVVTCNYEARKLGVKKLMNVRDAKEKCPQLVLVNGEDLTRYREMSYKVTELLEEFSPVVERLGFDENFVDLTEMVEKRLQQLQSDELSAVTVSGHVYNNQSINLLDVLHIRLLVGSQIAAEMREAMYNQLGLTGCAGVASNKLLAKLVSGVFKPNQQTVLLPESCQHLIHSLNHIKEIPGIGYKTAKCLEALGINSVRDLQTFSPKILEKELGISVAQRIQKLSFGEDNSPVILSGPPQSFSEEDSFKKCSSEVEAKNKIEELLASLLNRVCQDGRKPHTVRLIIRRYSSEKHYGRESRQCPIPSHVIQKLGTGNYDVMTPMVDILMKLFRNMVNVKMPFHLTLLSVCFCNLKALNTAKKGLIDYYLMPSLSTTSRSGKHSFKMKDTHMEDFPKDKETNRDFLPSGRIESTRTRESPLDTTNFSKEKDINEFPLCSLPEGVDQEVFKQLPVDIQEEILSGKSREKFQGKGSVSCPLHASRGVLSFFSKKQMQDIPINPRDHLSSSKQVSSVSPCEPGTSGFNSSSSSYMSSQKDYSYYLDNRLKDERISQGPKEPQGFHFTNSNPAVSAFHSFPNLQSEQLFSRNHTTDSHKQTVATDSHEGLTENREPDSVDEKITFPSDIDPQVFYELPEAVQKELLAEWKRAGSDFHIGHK
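Fluorescent replication assay read twice, at 0 min and 10 min after adding 50 nM (final) substrate. Enzyme (10 nM) and compounds were first incubated 15 min at room temperature; enzyme-free buffer wells were negative controls.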
Pol beta inh: DNA polymerase beta (human) inhibition | P06746 | Pol beta primer extension/strand displacement, fluorescence kinetic | Potency, µM (top dose mostly 114 µM), inactives show at the top dose activity change, negative = inhibition, usual class: inhibitors | 340,000 compounds, 1.3% hits | AID 485314; also: % is scaled to controls: 0 for no effect and ±100 for the full control effect
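Pol beta (10 nM) was preincubated with compound for 15 min at room temperature. The reaction was then started with 50 nM substrate and read immediately and after a further 10 min at room temperature.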
Pol eta inh: inhibitors of human DNA polymerase eta. Q9Y253. recombinant Pol eta, fluorescent DNA replication assay. Potency, µM (highest dose often 114 µM), for the others: at the top dose activity change, negative = inhibition, actives largely listed as inhibitors. 390,000 compounds, 1.2% hits; also: % is scaled to controls: 0 for no effect and ±100 for the full control effect
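Fluorescent replication assay: 50 nM final substrate added after a 15 min room-temperature compound preincubation with 10 nM enzyme. Signal taken at 0 min and again at 10 min.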
Numbers without * were called inactive; ? = inconclusive; · = no result shown; [ ] = another dose, or the depositor's remark. Hits are enriched below; roughly 2.4% of the tested compounds scored in any of these assays. Calls follow the shape of the dose curve; as a rule, active = well fitted curve in the direction sought with a large enough effect; inconclusive = small, poorly fitted or top-dose-only effect, or another doubt; inactive = no such curve, though single readings can be large; an effect the other way counts as inactive or inconclusive. Potency is read from the fitted curve at half-maximal effect.

SMILES | WRN inhibitor | FEN1 inhibitor | Pol kappa inh | Pol iota inh | Pol beta inh | Pol eta inh
N/C(=N\OC(=O)c1cccc2ccccc12)c1cccc([N+](=O)[O-])c1 | -15% | -19% | -31% | ? | 50µM* | -9%
CC(=O)NCCNc1ccnc(-c2ccccc2C)n1 | · | · | 1%[60.1 µM] | · | · | ·
CC(=O)N1CCc2c(sc(NC(=O)CSc3ccccc3)c2-c2nc3ccccc3s2)C1 | · | 7% | -12%[60.1 µM] | ? | 4% | ?
COc1ccccc1-c1nccc(NCc2cccs2)n1 | · | · | 1%[60.1 µM] | · | · | ·
O=C(O)/C(=C\c1ccco1)NC(=O)c1ccc(Br)o1 | -16%[11.6 µM] | -8% | -29% | ? | · | 20µM*
COc1ccc(-c2ccc(OC)c(C3C4C=CCC(C)C4C(=O)N3Cc3ccccc3)c2)cc1 (configuration not stated) | · | -2% | -6% | -21% | · | ·
Cc1ccccc1-n1c(=O)/c(=C\c2ccco2)s/c1=C(/C#N)C(=O)Nc1ccccc1 | -13% | 11% | -31% | -2% | 12% | -3%
COc1ccccc1-c1nnc2sc(-c3ccc(N(C)C)cc3)nn12 | 11% | -4% | 3% | 1% | 0%[57.1 µM] | -11%
O=C(N/N=C/c1ccc2c(c1)OCO2)c1ccc(NS(=O)(=O)c2cccs2)cc1 | -26% | -17% | -19% | 126% | -2% | -11%
COc1ccc(NC(=O)c2ccc(NC(=O)CSc3nccc(=O)[nH]3)cc2)cc1 | ? | -3% | -10% | 2% | 13% | 25µM*
Cc1cc(CNC(=O)[C@]2(C(F)(F)F)C[C@H](CCC3CCCCC3)CCCO2)nn1C | · | -10% | -14% | -19% | · | ·
Cc1[nH][nH]c(=O)c1C(c1c(C)[nH][nH]c1=O)c1cn(Cc2ccc(F)cc2)c2ccccc12 | -5%[11.6 µM] | ? | -7% | 2.2µM* | 0% | -11%
CC(O)(c1ccc(Cl)cc1)c1ccc(Cl)cc1 | · | · | 4%[60.1 µM] | · | · | ·
COCCn1c(=O)c(-c2cn(C)c3ccccc23)nc2cnc(N3CCNCC3)nc21 | · | · | -13%[60.1 µM] | · | · | ·
Cc1ccccc1OCCCCCNCCO | -3% | 9% | -4% | ? | -1% | -15%
CCNc1nc(NCC)n2c(SCC(=O)Nc3cccc(F)c3)nnc2n1 | -31% | 5% | ? | 45µM* | · | ?
O=C(NCC(c1ccc2c(c1)OCO2)N1CCOCC1)C(=O)Nc1ccccc1 (configuration not stated) | · | -8% | -8%[60.1 µM] | 18µM* | 18% | 0%
CCc1nnc(N/N=C/c2ccc(-c3ccc([N+](=O)[O-])cc3)o2)n1N | -9%[11.6 µM] | -23% | -4% | 32µM* | -26% | -21%
Cc1ccc(C(=O)COc2ccc3c(C)cc(=O)oc3c2)cc1 | 1% | -13% | 0% | 6% | 8% | -15%
CCN1CCN(C(=O)c2cc(-c3ccco3)nc3ccccc23)CC1 | -15% | 9% | ? | 40µM* | · | 35µM*
CCOc1ccc(C(=O)Nc2cccc(NC(=O)c3ccco3)c2)cc1Cl | · | 89µM* | 0% | 89µM* | -23% | -11%
CCC(CO)NC(=O)C(=O)Nc1c2c(nn1-c1ccc(F)cc1)CSC2 (configuration not stated) | · | -6% | -10%[60.1 µM] | 89µM* | 24% | -8%
FC(F)(F)c1cc(-c2ccco2)nc(NCc2ccco2)n1 | -7%[11.6 µM] | ? | ? | ? | ? | 50µM*
Cc1cc(C(=O)Cn2ncc(Cl)c(Cl)c2=O)c(C)n1CC(F)(F)F | -24% | -4% | -31% | ? | -4% | 22µM*
CCC1Oc2ccccc2N(CC(=O)NCc2cc(OC)ccc2OC)C1=O (configuration not stated) | · | 1% | 1%[60.1 µM] | 19% | -18% | -20%
COCc1c(Br)c(C)nc(OCC(=O)N/N=C/c2ccco2)c1C#N | -12% | 17% | -2%[60.1 µM] | ? | 18µM* | 20%
CCOc1ccc(N/C=C/C(=O)c2ccc(OC)c(OC)c2)cc1 | -4% | 0% | -2% | 5% | 3% | 5%
O=C(CN1C(=O)c2ccccc2S1(=O)=O)NCCSCc1ccccc1Cl | -9% | -14% | -14% | 0% | -1% | 1%
